Source: PubChem BioAssay AID686971 (National Center for Advancing Translational Sciences (NCATS), 2013)
Out of some 360,000 compounds screened, about 7,500 (2.1%) were called active. Another 8% or so got no clear call; they are omitted. The entries come from a sample that favours actives as a whole. Unmarked numbers belong to inactive results. The call rests on the fitted dose curve; in most records, active means well fitted cell-killing curve with a large enough effect; inconclusive means small, poorly fitted or top-dose-only effect, or effect the other way, or another doubt; inactive means no such curve, though single readings can be large or run the other way.

Assay: qHTS for induction of synthetic lethality in tumor cells producing 2HG: qHTS for the HT-1080-IDH1KD cell line;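 on activity, negative = toxicity: 0% = DMSO wells and -100% = cell-free medium wells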
Settings: HT-1080 IDH1 knockdown viability, ATP luminescence, 48 h; series mostly up to 46.1 µM; activity, negative = toxicity: at the top concentration
Procedure, shortened: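 % activity derives from luminescence (CellTiter-Glo), normalised to DMSO and no-cell wells. HT-1080-IDH1KD cells, 750/well, had 48 h compound exposure at 37 °C.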
Potency means the concentration at half of the fitted maximal effect.

Row | SMILES | activity, negative = toxicity | Potency
1 | Cc1cc(C)n2c(NCc3ccccc3)c(CC(C)C)nc2n1 | 5.86% | 
2 | COc1ccc(Nc2cc(Sc3ccc(OC)cc3)ncn2)cc1 | -20.5% | 
3 | O=C(Nc1ccc(Cl)cn1)c1ccccc1-c1ccccc1 | 5.73% | 
4 | CC(=O)NC(c1ccccc1)c1nc(-c2cccc(C(C)C)c2)cs1 (centres undefined) | -0.585% | 
5 | C#CCNC(=O)C[C@@H]1C[C@@]2(C(=O)OCC)CCCC=C2N(Cc2ccco2)C1=O | 8.96% | 
6 | Nc1nc(Nc2ccccc2F)nc(NC2CCCCC2)c1[N+](=O)[O-] |  | 18.4 µM (active)
7 | O=C(C[C@H]1CC[C@H]2[C@@H](COC[C@H](O)CN2C(=O)c2ccccn2)O1)N1CCN(c2ccccc2)CC1 | 11.2% | 
8 | CCCCN1C(=O)C(CC(=O)NC(c2ccccc2)c2ccccc2)CC(C(=O)N2CCOCC2)=C1C (centres undefined) | 0.317% | 
9 | CCOc1ccccc1N1CCN(C(=O)COc2ccc3c(C)cc(=O)oc3c2)CC1 | -13.8% | 
10 | Cc1cc(C)nc(SCc2ccccc2C#N)n1 | -4.58% | 
11 | COc1ccccc1-c1cc(NC(C)=O)c2ncc(-c3ccc(F)cc3)n2c1 | -16.8% | 
12 | CSc1ncc(Cl)c(C(=O)Nc2cc(C)ccc2C)n1 | 14.2% | 
13 | COc1ccc(-c2ccc(C(=O)NCCN3CCOCC3)c3occc23)c(C)c1 |  | 18.4 µM (active)
14 | CCCCCn1nnnc1C1c2ccccc2C(=O)N1Cc1ccco1 (centres undefined) | 14.3% | 
15 | CC1CN(C(=O)CCC(=O)NCc2cccnc2)c2ccccc2O1 (centres undefined) | -2.22% | 
16 | O=C(NCc1cccnc1)c1cc(C2CCCN(C(=O)C3CCCCC3)C2)on1 (centres undefined) | 0.399% | 
17 | O=C(/C=C/c1cn(-c2ccccc2)nc1-c1ccc2c(c1)OCCO2)NCCCN1CCOCC1 |  | 20.6 µM (active)
18 | COC(=O)C[C@H]1C=C[C@H](NC(=O)c2ccc(F)cc2)[C@@H](CO)O1 | -11.6% | 
19 | CC(C)NC(=O)C1(C)CCCCN1Cc1cccc(C(F)(F)F)c1 (centres undefined) | 13.6% | 
20 | CC(=O)Nc1cccc(-c2ccnc3c2CC(C)(C(=O)NCc2ccccc2)O3)c1 (centres undefined) |  | 0.651 µM (active)
21 | CC(C)CC1C(=O)N(Cc2cn(Cc3ccco3)nn2)CCS(=O)(=O)N1Cc1ccc(-c2ccc(Cl)c(Cl)c2)cc1 (centres undefined) |  | 18.4 µM (active)
22 | COc1ccc(/C=N/NC(=O)c2ccncc2)cc1CN1CCCc2ccccc21 | -7.69% | 
23 | C=CC(=O)OCCOCCOCCOCCOC(=O)C=C |  | 23.1 µM (active)
24 | Cc1ccccc1S(=O)(=O)NC(=O)C1(C)CCN1C(=O)C1(c2ccccc2)CCCC1 (centres undefined) | 0.534% | 
25 | O=C(NCc1cccnc1)c1ccc2nc([C@@H]3O[C@H](CO)[C@H](O)[C@H](O)[C@H]3O)[nH]c2c1 | 15.5% | 
26 | COc1cc(CNc2ncnc3c2ncn3[C@H]2CN(Cc3cccs3)C[C@@H](CO)O2)cc(OC)c1OC | -13.4% | 

Row | SMILES | activity, negative = toxicity | Potency
27 | Cc1ccc(-c2nc3c(C)cc(Br)cn3c2Cc2ccccc2)cc1 | 2.06% | 
28 | COc1ccc(-n2cc(CN(C)Cc3n[nH]c(=O)[nH]3)c(-c3cccc(F)c3)n2)cc1 | -14% | 
29 | Cc1nc2nc(CSc3nc4ccccc4s3)cc(=O)n2[nH]1 | -0.0889% | 
30 | CCOC(=O)C1=C(C)Nc2nc3ccccc3n2C1c1cccs1 (centres undefined) | -13% | 
31 | COc1cccc(CNC(=O)[C@@H]2CCCN2C(=O)[C@@H]2CCCN2C(=O)c2ccccc2)c1 | 9.12% | 
32 | CC1(C(=O)Nc2cccc3c2CCCC3)CCN1C(=O)C1(c2ccccc2)CC1 (centres undefined) | -21.8% | 
33 | Cc1cccc(C)c1NC(=O)C(c1cccc(F)c1)N1CCN(C)CC1 (centres undefined) | 0.538% | 
34 | CCN1C(=O)[C@H]2[C@@H](c3ccc(C(F)(F)F)cc3)N[C@]3(CCCN(Cc4ccc(Br)cc4)C3=O)[C@H]2C1=O | -12.4% | 
35 | CCCNC(=O)C[C@@H]1CC[C@@H]2[C@H](COC[C@H](O)CN2C(=O)c2cc(Cl)cc(Cl)c2)O1 | 16.4% | 
36 | Oc1c(C(c2ccccn2)N2CCOCC2)ccc2cccnc12 (centres undefined) |  | 0.251 µM (active)
37 | CC(=O)N1C[C@@H](CO)[C@@H](N(C)C(=O)c2ccco2)C[C@H]1c1ccccc1 | -2.1% | 
38 | O=C(Nc1ccc2c(c1)OCCO2)C(C1CC1)N1CCC(Cc2ccccc2)CC1 (centres undefined) | -22% | 
39 | O=C(CO/N=C/c1ccccc1O)NNC(=O)c1ccccc1Cl | -23.8% | 
40 | CN1CCN(c2ccncc2S(=O)(=O)N2CCCC2)CC1 | 4.49% | 
41 | O=C(NCc1cccnc1)Nc1ccccc1F | 17.2% | 
42 | Cc1ccc(S(=O)(=O)N2C[C@H]3C(=O)C[C@@H](c4cccc5ccccc45)N(S(=O)(=O)c4ccc(C)cc4)[C@H]3C[C@H]2c2ccc(Cl)cc2)cc1 | -4.09% | 
43 | CC(=O)OCC(C)n1c(=O)c2ccccc2n1C(C)=O (centres undefined) | 12.7% | 
44 | CCCCCn1c(SCCC(C)C)nc2c1c(=O)[nH]c(=O)n2C |  | 20.6 µM (active)
45 | O=C(Nc1cnn(Cc2ccc(Cl)cc2)c1)C1CCCC1 | -20.3% | 
46 | Cc1ccc(C(=O)NNC(=O)c2cccs2)cc1 | 20.8% | 
47 | O=C(NCCN1CCOCC1)C1CCN(S(=O)(=O)c2ccccc2)CC1 | 9.12% | 
48 | NC(=O)Cn1cc(/C=N\NS(=O)(=O)c2ccccc2)c2ccccc21 | -7.45% | 
49 | CC1=C(C(=O)N(C)C)CC(CC(=O)NCCc2ccccn2)C(=O)N1CCC1=CCCCC1 (centres undefined) | 2.74% | 
50 | CCOC(=O)N(C)c1c(CC)nc2c(OCc3ccccc3C(=O)OC)cccn12 | -3.5% | 
51 | COc1ccc(NC(=O)CCCNC(=O)Cn2cnc3sc4c(c3c2=O)CCCC4)cc1OC | 11.8% | 
52 | COc1ccc(-c2cc(C(=O)NCCCN3CCOCC3)no2)cc1 | 3.26% | 

Row | SMILES | activity, negative = toxicity | Potency
53 | N#CCCN(C(=O)Nc1ccc(Cl)c(Cl)c1)C1CCCCC1 | -16.4% | 
54 | COCCNC(=O)C1CCCN(Cc2ccccc2Cl)CC1 (centres undefined) | 1.46% | 
55 | Cc1ccc(Oc2cnn(-c3ccccc3)c(=O)c2Br)cc1 | -18.1% | 
56 | CCOC(=O)c1ccc(NC(=O)c2cccnc2)cc1 |  | 14.6 µM (active)
57 | CSc1ncnc2c1ncn2CCCNCc1ccco1 | 9.18% | 
58 | C[C@H]1CN([C@@H](C)CO)C(=O)CCCn2nncc2CO[C@@H]1CN(C)S(=O)(=O)c1cccc(C#N)c1 | 4.1% | 
59 | COCCCn1c(C(=O)NC2CCCCC2)cc2c(=O)n3cccc(C)c3nc21 | 15.5% | 
60 | C/C(=N/NC(=O)CCc1ccccc1)c1ccco1 | -0.746% | 
61 | O=C(N/N=C/c1ccccc1O)/C(=C/c1ccccc1)CCO |  | 3.26 µM (active)
62 | O=C(Nc1ccon1)c1nc[nH]c1C(=O)NCc1ccccc1 |  | 2.59 µM (active)
63 | COC(=O)C[C@H]1C[C@@H]2c3cc(N(C)C)ccc3O[C@@H]2[C@H](CO)O1 | 8.05% | 
64 | Cc1nc2c(OCc3ccc(Cl)cc3)cccn2c1N(C)Cc1cccs1 |  | 16.4 µM (active)
65 | CCOc1ccccc1CNS(=O)(=O)c1cc(-c2cc(C)no2)ccc1C | -19.8% | 
66 | COCC(C)NC(=O)COc1nncc2ccccc12 (centres undefined) | 15.1% | 
67 | CCCCCNC(=O)C1C(=O)Nc2ccccc2C(=O)N1C(C)(C)C (centres undefined) | 10.7% | 
68 | COc1ccc(C2CC(c3ccccc3)=NN2C(=O)COC(=O)COc2ccccc2)cc1 (centres undefined) | -0.202% | 
69 | COc1cc(OC)cc(C(=O)N[C@H](C(=O)Nc2nc3ccccc3[nH]2)C(C)C)c1 |  | 1.3 µM (active)
70 | Cc1nc2ccccc2nc(C)c1=NOCc1ccc(Cl)cc1Cl | -3.31% | 
71 | Cc1cccc(-n2cc(CN3CCN(C(=O)c4ncn[nH]4)CC3)c(-c3cccc(F)c3)n2)c1 | 5.17% | 
72 | Cc1ccc(-c2ccc(CN3C(C)C(=O)N(Cc4cn(CCC5OCCCO5)nn4)CCS3(=O)=O)cc2)cc1 (centres undefined) | -11.1% | 
73 | COc1ccc(-c2csc(Nc3ccc(O)cc3)n2)cc1 |  | 6.51 µM (active)
74 | Cc1sc2ccccc2c1CNC[C@H]1O[C@@H](n2ccc(=O)[nH]c2=O)[C@H](O)[C@@H]1O | 14.3% | 
75 | Cc1ccc(-c2ccc(C3=CC(=O)CC(C)(C)C3=O)cc2)cc1 | 14.6% | 
76 | COC(=O)[C@H](CCSC)NC(=O)Nc1ccc(OC)cc1 | 15% | 
77 | CCC1OC(C2CC2)CC2=C1C(=O)OC(C)(C)O2 (centres undefined) | 0.481% | 
78 | Cc1cc(C)n(-c2ccc(C(=O)O)cc2[N+](=O)[O-])n1 | -0.0463% | 

Row | SMILES | activity, negative = toxicity | Potency
79 | Cc1ccc(-c2nc(-c3ccncc3)no2)c(C)c1 | 1.59% | 
80 | CCCCCCN1CCN(C2CN(Cc3cn(CCCCCC)nn3)S(=O)(=O)C2)CC1 (centres undefined) | -24.1% | 
81 | COC(=O)Cc1ccc(OCC(=O)Nc2ccc(OC(F)(F)F)cc2)cc1 | 4.71% | 
82 | c1csc(CN2CCN(Cc3cccs3)C2c2cccs2)c1 | -1.16% [at 9.24 µM] | 
83 | CCOC(=O)c1c(C)[nH]c(C)c1C(=O)COC(=O)/C=C/c1cccc([N+](=O)[O-])c1 | -1.39% | 
84 | Cc1nn(C)c(C)c1NS(=O)(=O)c1ccc(OC(F)(F)F)cc1 | -4.46% | 
85 | O=C(Nc1ccc(N2CCOCC2)cc1)c1cccc2c(-c3ccc(F)c(F)c3)coc12 | -2.43% | 
86 | Cc1cccc(CN2CCN(C3CN(Cc4cn(Cc5ccccc5F)nn4)S(=O)(=O)C3)CC2)c1 (centres undefined) | 2.12% | 
87 | O=C(CSc1ncn[nH]1)Nc1ccc(Br)cc1Br | -18% | 
88 | O=C(/C(=C/c1cccc(Cl)c1)c1nc2ccccc2[nH]1)c1ccccc1 |  | 3.26 µM (active)
89 | C[C@H]1CN([C@@H](C)CO)C(=O)CCCn2cc(nn2)CO[C@@H]1CN(C)S(=O)(=O)c1cccs1 | 13.1% | 
90 | Oc1ccc(N=Nc2nccs2)c(O)c1 |  | 4.11 µM (active)
91 | Cc1ccc(-c2nc3c(Cl)cc(C(F)(F)F)cn3c2Cc2cccc(Cl)c2)cc1 | 10.7% | 
92 | COc1cc2c(cc1OC)CN(CC(=O)Nc1ccc(F)cc1)CC2 | -0.566% | 
93 | Cc1ccc(Cc2c(-c3ccccc3)nc3ccc(Cl)cn23)cc1 | -1.66% | 
94 | O=C(Nc1ccc2c(c1)OCCO2)c1ccoc1 | 3.83% | 
95 | O=[N+]([O-])c1ccc(N=Cc2c(O)ccc3ccccc23)cc1 |  | 9.2 µM (active)
96 | Cc1[nH]c2ccccc2c1C(=O)CN1CC(C)CC(C)C1 (centres undefined) |  | 18.4 µM (active)
97 | COc1ccc(CC(N)c2csc(NC(=O)Nc3ccc(C(C)C)cc3)n2)cc1 (centres undefined) |  | 14.6 µM (active)
98 | CCOc1c(OC)cc(C2C(C#N)=C(N)Oc3n[nH]c(-c4ccncc4)c32)cc1OC (centres undefined) | 16.6% | 
99 | COc1ccc(C(C(=O)Nc2c(C)cccc2C)N2CCN(c3ccc(C)cc3)CC2)cc1 (centres undefined) | 14.1% | 
100 | O=C(NC1=CC(=O)c2ccccc2C1=O)c1ccccc1 |  | 7.31 µM (active)
101 | COc1ccc(NC(=O)C2Cc3c(-c4cccc(NC(C)=O)c4)ccnc3O2)cc1OC (centres undefined) | -14.7% | 
102 | Cc1ccc2[nH]c(C(=O)O)c(NC(=O)c3ccccc3[N+](=O)[O-])c2c1 | 9.67% | 
103 | CCNC(=S)Nc1ccc2c(c1)c(=O)n(C)n2Cc1ccc(Cl)cc1 | 3.42% | 
104 | CCNC(=O)C1(C)CCN(Cc2ccc(C(=O)OCC)o2)C1 (centres undefined) | 1.14% | 
